Common to all, as to test: NCI-60 one-dose screen, 48 h (100 = growth as untreated, 0 = no growth, -100 = all killed)
What all share (settings): 10 µM unless noted

Assay [1] deals with SR leukemia.
Assay [2] deals with RPMI-8226 leukemia.
Assay [3] deals with OVCAR-8 ovarian.
The test system of assay [4] is OVCAR-5 ovarian.
The test system of assay [5] is OVCAR-4 ovarian.
Assay [6] concerns SK-OV-3 ovarian.
Assay [7] concerns IGROV1 ovarian.
The subject of assay [8] is OVCAR-3 ovarian.
The test system of assay [9] is HS 578T breast.
In assay [10] the test system is NCI/ADR-RES ovarian.
Assay [11] deals with T-47D breast.
Assay [12] has as its system BT-549 breast.
In assay [13] the test system is MDA-MB-435 melanoma.
In assay [14] the test system is SW-620 colon.
Assay [15] has as its system MCF7 breast.
Assay [16] concerns HCT-116 colon.
Assay [17] concerns KM12 colon.
In assay [18] the test system is HCC-2998 colon.

Values joined by “and” are separate entries in the source; they are usually repeats but may differ in a detail not shown here. Identical values can stand only once. Compounds without any hit were thinned out: in the full panel of roughly 83,000, 20% have a hit.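 96-well plates, one dose, 48 hours. Percent growth reported; active if below 10.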 Active and inactive are the calls of the source.

Take `CCN(CC)CCCC(C)N(Cc1ccccc1)CC(O)c1ccc(Cl)cc1` (stereo unspecified): the growth in assay [1] is 119% (inactive) and 98.1% (inactive); in assay [2], 99.9% (inactive) and 96.7% (inactive); in [3] it was 105% (inactive) and 102% (inactive); in assay [4], 91.2% (inactive); in assay [5], 116% (inactive) and 112% (inactive); in assay [6], 94.4% (inactive) and 102% (inactive). For the same compound, the growth in assay [7] was 113% (inactive) and 101% (inactive); in assay [8] it was 109% (inactive) and 100% (inactive); in [9] it was 93.8% (inactive) and 111% (inactive); in assay [10], 108% (inactive) and 98.3% (inactive); in assay [11], 94.5% (inactive) and 91.3% (inactive); in [12], 110% (inactive) and 102% (inactive). Moreover, the growth was 116% (inactive) and 107% (inactive) in assay [13]; 98.8% (inactive) and 113% (inactive) in assay [14]; 105% (inactive) and 99.3% (inactive) in assay [15]; 102% (inactive) and 100% (inactive) in assay [16]; 103% (inactive) and 101% (inactive) in assay [17].
Consider `CCN(CC)CCNc1cc(-c2cccc(OC(F)(F)F)c2)nc2ccc(N3CCCC3)cc12`, for which the growth in [1] was -29.4% (active) and -36.8% (active) and -10.8% (active); in assay [2] it was -53.3% (active) and -33.8% (active) and 14.6% (inactive); in assay [3] it was 39.7% (inactive) and 2.29% (active) and 22.4% (inactive); in assay [4], 50.6% (inactive) and 5.44% (active) and 34.6% (inactive); in [5], 59.3% (inactive) and 44.7% (inactive) and 30% (inactive); in assay [6], 52.6% (inactive) and 10.9% (inactive) and 53.6% (inactive). The growth in assay [7] is -14.8% (active) and 6.93% (active) and 25.2% (inactive); in [8], 75.8% (inactive) and -2.31% (active) and 47.2% (inactive); in assay [9], 66.4% (inactive) and -7.2% (active) and 38.9% (inactive); in assay [10], 9.79% (active) and -16.8% (active) and 25.2% (inactive); in assay [11], 64.4% (inactive) and -11.2% (active) and 20.9% (inactive); in assay [12], -70.7% (active) and 34.3% (inactive) and 62.7% (inactive). The growth was -4.48% (active) and -55% (active) and -33.6% (active) in assay [13]; 31% (inactive) and 0.803% (active) and 8.35% (active) in [14]; 6.94% (active) and -27.3% (active) and -21.5% (active) in assay [15]; -88% (active) and -45.7% (active) and 4.4% (active) in [16]; 32.3% (inactive) and -1.83% (active) and 9.39% (active) in assay [17].
With `CCOC(=O)c1sc(N)nc1-c1ccccc1`, the growth in [1] was 90.2% (inactive); in assay [2] it was 99.1% (inactive); in [3], 108% (inactive); in assay [4] it was 90.9% (inactive); in assay [5] it was 106% (inactive); in [6] it was 93.7% (inactive). Also, the growth in assay [7] is 101% (inactive); in assay [8], 108% (inactive); in [9] it was 106% (inactive); in assay [10], 104% (inactive); in assay [11], 94.4% (inactive); in [12], 99.9% (inactive). The growth in assay [13] was 103% (inactive); in [14] it was 109% (inactive); in assay [15], 100% (inactive); in [16] it was 96.7% (inactive); in assay [18] it was 102% (inactive); in assay [17], 106% (inactive).
As for `COc1ccccc1/C=N\N=C(N/N=C/c1ccccc1OC)N/N=C/c1ccccc1OC`, the growth in assay [1] was 19.9% (inactive) and 19.6% (inactive); in assay [2], 26.7% (inactive) and -8.79% (active); in [3], 69% (inactive) and 23.3% (inactive); in assay [4], 94.6% (inactive) and 52.1% (inactive); in assay [5] it was 29.2% (inactive); in assay [6], 73.7% (inactive) and 49.8% (inactive). The growth was 87.7% (inactive) and 26.3% (inactive) in assay [7]; -6.91% (active) and 19.3% (inactive) in [8]; 99.5% (inactive) and 33.8% (inactive) in [9]; 45.4% (inactive) and 19.1% (inactive) in [10]; 61.9% (inactive) and 27% (inactive) in assay [11]; 80.8% (inactive) and 39.1% (inactive) in assay [12]. Besides, the growth in assay [13] was 61.9% (inactive) and 30.2% (inactive); in assay [14], 60.8% (inactive) and 20.1% (inactive); in assay [15] it was 23.8% (inactive) and 6.76% (active); in assay [16], 39.5% (inactive) and 14% (inactive); in assay [17], 43.1% (inactive) and 15.6% (inactive).
Take `CC(O)(CC(=O)CC(=O)c1ccccc1)c1ccccc1` (stereo unspecified): the growth in assay [1] was 110% (inactive) and 103% (inactive); in [2], 106% (inactive) and 88.9% (inactive); in assay [3], 106% (inactive) and 102% (inactive); in assay [4], 102% (inactive) and 103% (inactive); in assay [5], 69.9% (inactive) and 118% (inactive); in assay [6], 115% (inactive) and 114% (inactive). The growth is 91.9% (inactive) and 103% (inactive) in [7]; 97.6% (inactive) and 99% (inactive) in [8]; 102% (inactive) in [9]; 83.1% (inactive) and 72.9% (inactive) in assay [10]; 108% (inactive) and 109% (inactive) in assay [11]; 93.4% (inactive) and 95.8% (inactive) in assay [12]. Besides, the growth in assay [13] was 97.8% (inactive); in assay [14], 99.9% (inactive) and 107% (inactive); in assay [15], 108% (inactive) and 123% (inactive); in assay [16], 92.3% (inactive) and 92.6% (inactive); in assay [17], 103% (inactive) and 104% (inactive).
For the compound `O=C(c1ccc(Cl)cc1)C(NCCO)c1ccc(Cl)cc1` (stereo unspecified), the growth in assay [1] was 92.8% (inactive) and 88.1% (inactive); in assay [2], 79.3% (inactive) and 113% (inactive); in assay [3], 99.2% (inactive) and 99.8% (inactive); in [4], 108% (inactive) and 99.5% (inactive); in [5] it was 103% (inactive); in [6], 107% (inactive) and 98.2% (inactive). Also, the growth was 88.5% (inactive) and 91.7% (inactive) in assay [7]; 104% (inactive) and 101% (inactive) in assay [8]; 101% (inactive) and 117% (inactive) in assay [9]; 98.1% (inactive) and 98% (inactive) in [10]; 85.4% (inactive) in [11]; 104% (inactive) and 94.6% (inactive) in assay [12]. In addition, the growth in assay [13] was 97.9% (inactive) and 108% (inactive); in assay [14], 101% (inactive) and 102% (inactive); in [15] it was 103% (inactive) and 97.3% (inactive); in assay [16], 102% (inactive) and 99.4% (inactive); in assay [18], 101% (inactive); in [17], 105% (inactive) and 101% (inactive).
For the compound `Cc1ccc(-c2noc(C)n2)cc1`, the growth was 90.7% (inactive) in assay [1]; 105% (inactive) in assay [2]; 101% (inactive) in [3]; 98.9% (inactive) in [4]; 118% (inactive) in assay [5]; 112% (inactive) in assay [6]. In addition, the growth was 102% (inactive) in assay [7]; 122% (inactive) in [8]; 107% (inactive) in assay [9]; 108% (inactive) in assay [10]; 104% (inactive) in assay [11]; 98.6% (inactive) in assay [12]. For the same compound, the growth is 99% (inactive) in assay [13]; 108% (inactive) in [14]; 95.6% (inactive) in assay [15]; 101% (inactive) in assay [16]; 103% (inactive) in [18]; 116% (inactive) in assay [17].
In the case of `CC(C)C(=O)Nc1ccc([N+](=O)[O-])c(C(F)(F)F)c1`, the growth is 76.4% (inactive) and 88.4% (inactive) in [1]; 63.9% (inactive) in assay [2]; 101% (inactive) and 56.1% (inactive) in assay [3]; 90.4% (inactive) in assay [4]; 83.1% (inactive) and 92.5% (inactive) in assay [5]; 80.2% (inactive) and 99.6% (inactive) in [6]. Also, the growth in [7] was 94.5% (inactive) and 5.73% (active); in [8] it was 86.3% (inactive) and 98.2% (inactive); in [9], 101% (inactive) and 85.4% (inactive); in assay [10], 86.2% (inactive) and 96% (inactive); in assay [11], 85.3% (inactive) and 89.6% (inactive); in assay [12], 84.7% (inactive) and 85.9% (inactive). In addition, the growth was 87% (inactive) and 99.6% (inactive) in assay [13]; 93.8% (inactive) and 96.5% (inactive) in assay [14]; 102% (inactive) and 90% (inactive) in assay [15]; 94.8% (inactive) and 92.8% (inactive) in assay [16]; 97.2% (inactive) and 106% (inactive) in assay [18]; 89.3% (inactive) and 98.4% (inactive) in [17].
On to `O=[N+]([O-])c1ccc(-n2[nH]nnc2=S)cc1`, for which the growth in assay [1] is 92.1% (inactive); in assay [2], 102% (inactive); in assay [3], 107% (inactive); in assay [4], 102% (inactive); in assay [5], 92% (inactive); in assay [6], 103% (inactive). The growth in assay [7] is 91.3% (inactive); in assay [8], 110% (inactive); in [9], 104% (inactive); in assay [10] it was 106% (inactive); in assay [11] it was 103% (inactive); in assay [12], 104% (inactive). The growth in [13] is 106% (inactive); in assay [14] it was 103% (inactive); in [15], 95% (inactive); in [16], 101% (inactive); in assay [18] it was 101% (inactive); in assay [17], 108% (inactive).
`Cc1cc(O)c(C(C)C)cc1S(=O)(=O)O` (tested in a mixture with another compound): the growth in assay [1] was 109% (inactive) and -17.3% (active) and 92.1% (inactive); in assay [2], 88.4% (inactive) and -13.4% (active) and 99.5% (inactive); in assay [3], 97.7% (inactive) and 13.6% (inactive) and 97.5% (inactive); in assay [4] it was 80.8% (inactive) and 28.3% (inactive) and 101% (inactive); in [5], 89.5% (inactive) and 100% (inactive); in assay [6], 105% (inactive) and 5.41% (active) and 118% (inactive). Also, the growth in assay [7] is 102% (inactive) and -2.34% (active) and 93.9% (inactive); in [8], 109% (inactive) and -20.4% (active) and 107% (inactive); in assay [9], 95.3% (inactive) and -15.9% (active) and 103% (inactive); in assay [10] it was 95.3% (inactive) and 2.8% (active) and 111% (inactive); in assay [11], 89.2% (inactive) and 58.9% (inactive) and 96.5% (inactive); in [12], 96.8% (inactive) and -9.88% (active) and 113% (inactive). The growth in [13] was 104% (inactive) and -12.6% (active) and 112% (inactive); in [14] it was 109% (inactive) and 23.2% (inactive) and 102% (inactive); in assay [15], 89.5% (inactive) and 4.62% (active) and 81.2% (inactive); in [16] it was 85.9% (inactive) and 6.36% (active) and 104% (inactive); in [18] it was 91.7% (inactive) and -59% (active) and 112% (inactive); in [17] it was 116% (inactive) and 13.2% (inactive) and 113% (inactive).

Values taken from PubChem BioAssay (NCI).
